# Source: PubChem BioAssay (NCI)
# This is part of a sample that, as a whole, favours compounds with a hit. Of some 79,000 tested, about 15% had one in any assay. Values without a mark were called inactive. Active and inactive are the calls of the source. Rule as the data show it: active = growth inhibition above about 70%; inactive = the rest.
# What was measured:
# [1] = NCI Yeast Anticancer Drug Screen. Data for the rad52 strain (AID 147);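 also: 0% = growth of vehicle-treated control cultures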; details: S. cerevisiae rad52 mutant growth inhibition, hits give high values
# Outline: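 Compounds are applied to a genetically defined yeast strain lacking normal DNA damage repair, and inhibition of growth is expressed relative to cultures given vehicle only.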
# [2] = NCI Yeast Anticancer Drug Screen. Data for the wt1 strain (AID 149);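 also: 0% = growth of vehicle-treated wt1 cultures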; details: S. cerevisiae wt1 strain (SPY 50644) growth inhibition, hits give high values
# Outline: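 Growth inhibition read against vehicle controls after compound exposure of the wt1 yeast strain.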
# [3] = NCI Yeast Anticancer Drug Screen. Data for the rad50EPP+ strain (AID 151);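 also: 0% = growth of vehicle-treated control cultures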; details: S. cerevisiae rad50 mutant strain, hits give high values
# Outline: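 Compounds were applied to the rad50EPP+ yeast strain, which bears a defined DNA repair alteration, and growth inhibition was determined relative to vehicle-treated cultures.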
# [4] = NCI Yeast Anticancer Drug Screen. Data for the mgt1 strain (AID 153); details: S. cerevisiae mgt1 mutant growth inhibition, hits give high values
# Outline: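 Strain: mgt1 yeast, one of a set carrying defined DNA damage repair or cell cycle control alterations. Compound-treated growth compared with vehicle.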
# [5] = NCI Yeast Anticancer Drug Screen. Data for the rad50 strain (AID 155);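 also: 0% = growth of vehicle-only cultures of the same strain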; details: S. cerevisiae rad50 strain growth inhibition, hits give high values
# Outline: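 Readout: growth inhibition relative to vehicle-treated cultures. Compound exposure was carried out in a genetically defined yeast strain deficient in DNA damage repair.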
# [6] = NCI Yeast Anticancer Drug Screen. Data for the mec2-1 strain (AID 157); details: S. cerevisiae mec2-1 strain, hits give high values
# Outline: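 Strain: mec2-1 (DNA repair/cell cycle alteration). Compound exposure, then growth measured; inhibition expressed relative to vehicle.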
# [7] = NCI Yeast Anticancer Drug Screen. Data for the rad14 strain (AID 159);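 also: 0% = growth of vehicle-treated control cultures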; details: S. cerevisiae rad14 strain growth inhibition, hits give high values
# Outline: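 Growth inhibition vs vehicle controls; genetically altered yeast strain (DNA damage repair defect) treated with test compounds.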
# [8] = NCI Yeast Anticancer Drug Screen. Data for the sgs1 mgt1 strain (AID 161);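 also: 0% = growth of cultures given vehicle only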; details: S. cerevisiae sgs1 mgt1 strain, hits give high values
# Outline: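 Inhibition of yeast growth, normalised to vehicle-treated controls, is reported for a strain bearing genetic alterations in DNA damage repair.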
# [9] = NCI Yeast Anticancer Drug Screen. Data for the CLN2oe strain (AID 163);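 also: 0% = growth of vehicle-only control cultures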; details: S. cerevisiae CLN2oe strain, hits give high values
# Outline: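 Growth of a genetically modified yeast strain is measured after compound exposure and compared with cultures given vehicle alone.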
# [10] = NCI Yeast Anticancer Drug Screen. Data for the cln2 rad14 strain (AID 165);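 also: 0% = growth equal to vehicle treated cultures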; details: S. cerevisiae cln2 rad14 strain, hits give high values
# Outline: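 Compounds are applied to the cln2 rad14 yeast strain, and growth is then compared with that of vehicle-treated cultures to give inhibition.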
# [11] = NCI Yeast Anticancer Drug Screen. Data for the bub3 strain (AID 167); details: S. cerevisiae bub3 mutant strain, hits give high values
# Outline: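 Readout: yeast growth inhibition, expressed relative to vehicle-only wells. The test organism is a mutant strain from a panel with lesions in DNA repair or checkpoint genes.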
# [12] = NCI Yeast Anticancer Drug Screen. Data for the wt2 strain (AID 169);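 also: 0% = growth of vehicle-treated yeast cultures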; details: S. cerevisiae wt2 strain growth inhibition, hits give high values
# Outline: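 This strain belongs to a panel of yeast strains with defined genetic alterations in DNA damage repair or cell cycle control. Compounds are applied, and growth inhibition is measured against vehicle-treated cultures.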
# [13] = NCI Yeast Anticancer Drug Screen. Data for the mlh1 strain (AID 171);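 also: 0% = growth of vehicle-treated control cultures of the same strain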; details: S. cerevisiae mlh1 strain growth inhibition, hits give high values
# Outline: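 Growth of the mutant yeast strain after compound exposure, expressed as inhibition relative to vehicle-only controls.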
# [14] = NCI Yeast Anticancer Drug Screen. Data for the sgs1 strain (AID 173);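 also: 0% = growth of vehicle-only control cultures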; details: S. cerevisiae sgs1 mutant, hits give high values
# Outline: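 Growth of a yeast strain bearing a defined genetic alteration is measured after compound treatment. Inhibition is expressed relative to vehicle-only controls.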
# [15] = NCI Yeast Anticancer Drug Screen. Data for the mlh1 rad18 strain (AID 175); details: S. cerevisiae mlh1 rad18 strain growth inhibition, hits give high values
# Outline: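 Read-out is yeast growth inhibition, calculated against vehicle-only controls. The compound was applied to a strain engineered with DNA damage repair alterations.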
# [16] = NCI Yeast Anticancer Drug Screen. Data for the rad18 strain (AID 177); details: S. cerevisiae rad18 mutant growth inhibition, hits give high values
# Outline: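 Growth of the mutant yeast strain after compound exposure, normalised to vehicle-only cultures.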
# [17] = at 5.0 µM (retest, dose inferred, filed as 0.5)
# [18] = at 50.0 µM (retest, dose inferred, filed as 5.0)
structure (smiles),measurement,setting,value
O=C(C(Cl)=C(N1CCCCC1)N1CCCCC1)C(Cl)Cl,growth inhibition,[1]; at 1.2 µM,2%
same,growth inhibition,[1]; at 3.7 µM,6%
same,growth inhibition,[1]; at 11.0 µM,5%
same,growth inhibition,[1]; at 33.0 µM,3%
same,growth inhibition,[1]; at 100.0 µM,2%
same,growth inhibition,[2]; at 1.2 µM,-2%
same,growth inhibition,[2]; at 3.7 µM,0%
same,growth inhibition,[2]; at 11.0 µM,-1%
same,growth inhibition,[2]; at 33.0 µM,-1%
same,growth inhibition,[2]; at 100.0 µM,1%
same,growth inhibition,[3]; at 1.2 µM,1%
same,growth inhibition,[3]; at 3.7 µM,1%
same,growth inhibition,[3]; at 11.0 µM,3%
same,growth inhibition,[3]; at 33.0 µM,3%
same,growth inhibition,[3]; at 100.0 µM,5%
same,growth inhibition,[4]; at 1.2 µM,-3%
same,growth inhibition,[4]; at 3.7 µM,-1%
same,growth inhibition,[4]; at 11.0 µM,-4%
same,growth inhibition,[4]; at 33.0 µM,-3%
same,growth inhibition,[4]; at 100.0 µM,2%
same,growth inhibition,[5]; at 1.2 µM,3%
same,growth inhibition,[5]; at 3.7 µM,6%
same,growth inhibition,[5]; [17],69%
same,growth inhibition,[5]; at 11.0 µM,-2%
same,growth inhibition,[5]; at 33.0 µM,5%
same,growth inhibition,[5]; [18],99% (active)
same,growth inhibition,[5]; at 50.0 µM,64.4%
same,growth inhibition,[5]; at 100.0 µM,3%
same,growth inhibition,[6]; at 1.2 µM,2%
same,growth inhibition,[6]; at 3.7 µM,-2%
same,growth inhibition,[6]; [17],11%
same,growth inhibition,[6]; at 11.0 µM,-3%
same,growth inhibition,[6]; at 33.0 µM,-6%
same,growth inhibition,[6]; [18],99% (active)
same,growth inhibition,[6]; at 50.0 µM,70.7% (active)
same,growth inhibition,[6]; at 100.0 µM,-2%
same,growth inhibition,[7]; at 1.2 µM,-3%
same,growth inhibition,[7]; at 3.7 µM,-1%
same,growth inhibition,[7]; at 11.0 µM,3%
same,growth inhibition,[7]; at 33.0 µM,-2%
same,growth inhibition,[7]; at 100.0 µM,-1%
same,growth inhibition,[8]; [17],-6%
same,growth inhibition,[8]; [18],99% (active)
same,growth inhibition,[8]; at 50.0 µM,85.2% (active)
same,growth inhibition,[9]; at 1.2 µM,2%
same,growth inhibition,[9]; at 3.7 µM,4%
same,growth inhibition,[9]; at 11.0 µM,3%
same,growth inhibition,[9]; at 33.0 µM,1%
same,growth inhibition,[9]; at 100.0 µM,9%
same,growth inhibition,[10]; [17],7%
same,growth inhibition,[10]; [18],99% (active)
same,growth inhibition,[10]; at 50.0 µM,23.9%
same,growth inhibition,[11]; at 1.2 µM,-5%
same,growth inhibition,[11]; at 3.7 µM,2%
same,growth inhibition,[11]; [17],-5%
same,growth inhibition,[11]; at 11.0 µM,9%
same,growth inhibition,[11]; at 33.0 µM,4%
same,growth inhibition,[11]; [18],99% (active)
same,growth inhibition,[11]; at 50.0 µM,68.1%
same,growth inhibition,[11]; at 100.0 µM,2%
same,growth inhibition,[12]; at 1.2 µM,-1%
same,growth inhibition,[12]; at 3.7 µM,1%
same,growth inhibition,[12]; at 11.0 µM,2%
same,growth inhibition,[12]; at 33.0 µM,2%
same,growth inhibition,[12]; at 100.0 µM,2%
same,growth inhibition,[13]; at 1.2 µM,-2%
same,growth inhibition,[13]; at 3.7 µM,-4%
same,growth inhibition,[13]; at 11.0 µM,2%
same,growth inhibition,[13]; at 33.0 µM,0%
same,growth inhibition,[13]; at 100.0 µM,1%
same,growth inhibition,[14]; at 1.2 µM,-50%
same,growth inhibition,[14]; at 3.7 µM,-3%
same,growth inhibition,[14]; at 11.0 µM,-2%
same,growth inhibition,[14]; at 33.0 µM,-4%
same,growth inhibition,[14]; at 100.0 µM,-1%
same,growth inhibition,[15]; [17],48%
same,growth inhibition,[15]; [18],99% (active)
same,growth inhibition,[15]; at 50.0 µM,81.3% (active)
same,growth inhibition,[16]; at 1.2 µM,-2%
same,growth inhibition,[16]; at 3.7 µM,1%
same,growth inhibition,[16]; at 11.0 µM,-2%
same,growth inhibition,[16]; at 33.0 µM,-15%
same,growth inhibition,[16]; at 100.0 µM,-1%
CCCNC(=O)OCc1c(COC(=O)NCCC)c(-c2ccc(Cl)c(Cl)c2)n2c1CCC2,growth inhibition,[1]; at 1.2 µM,-3%
same,growth inhibition,[1]; at 3.7 µM,-7%
same,growth inhibition,[1]; at 11.0 µM,-5%
same,growth inhibition,[1]; at 33.0 µM,29%
same,growth inhibition,[1]; at 100.0 µM,58%
same,growth inhibition,[2]; at 1.2 µM,-25%
same,growth inhibition,[2]; at 3.7 µM,-38%
same,growth inhibition,[2]; at 11.0 µM,-35%
same,growth inhibition,[2]; at 33.0 µM,-34%
same,growth inhibition,[2]; at 100.0 µM,4%
same,growth inhibition,[3]; at 1.2 µM,-4%
same,growth inhibition,[3]; at 3.7 µM,0%
same,growth inhibition,[3]; at 11.0 µM,-6%
same,growth inhibition,[3]; at 33.0 µM,8%
same,growth inhibition,[3]; at 100.0 µM,5%
same,growth inhibition,[4]; at 1.2 µM,-48%
same,growth inhibition,[4]; at 3.7 µM,-35%
same,growth inhibition,[4]; at 11.0 µM,-30%
same,growth inhibition,[4]; at 33.0 µM,-7%
same,growth inhibition,[4]; at 100.0 µM,50%
same,growth inhibition,[5]; at 1.2 µM,-39%
same,growth inhibition,[5]; at 3.7 µM,-43%
same,growth inhibition,[5]; [17],21%
same,growth inhibition,[5]; at 11.0 µM,-27%
same,growth inhibition,[5]; at 33.0 µM,1%
same,growth inhibition,[5]; [18],42%
same,growth inhibition,[5]; at 50.0 µM,61.9%
same,growth inhibition,[5]; at 100.0 µM,50%
same,growth inhibition,[6]; at 1.2 µM,-47%
same,growth inhibition,[6]; at 3.7 µM,-40%
same,growth inhibition,[6]; [17],11%
same,growth inhibition,[6]; at 11.0 µM,-31%
same,growth inhibition,[6]; at 33.0 µM,-12%
same,growth inhibition,[6]; [18],25%
same,growth inhibition,[6]; at 50.0 µM,41.1%
same,growth inhibition,[6]; at 100.0 µM,28%
same,growth inhibition,[7]; at 1.2 µM,-28%
same,growth inhibition,[7]; at 3.7 µM,-3%
same,growth inhibition,[7]; at 11.0 µM,0%
same,growth inhibition,[7]; at 33.0 µM,54%
same,growth inhibition,[7]; at 100.0 µM,73% (active)
same,growth inhibition,[8]; [17],30%
same,growth inhibition,[8]; [18],67%
same,growth inhibition,[8]; at 50.0 µM,50.7%
same,growth inhibition,[9]; at 1.2 µM,0%
same,growth inhibition,[9]; at 3.7 µM,-16%
same,growth inhibition,[9]; at 11.0 µM,-15%
same,growth inhibition,[9]; at 33.0 µM,4%
same,growth inhibition,[9]; at 100.0 µM,20%
same,growth inhibition,[10]; [17],20%
same,growth inhibition,[10]; [18],73% (active)
same,growth inhibition,[10]; at 50.0 µM,22.8%
same,growth inhibition,[11]; at 1.2 µM,-53%
same,growth inhibition,[11]; at 3.7 µM,-47%
same,growth inhibition,[11]; [17],60%
same,growth inhibition,[11]; at 11.0 µM,-24%
same,growth inhibition,[11]; at 33.0 µM,6%
same,growth inhibition,[11]; [18],90% (active)
same,growth inhibition,[11]; at 50.0 µM,46.2%
same,growth inhibition,[11]; at 100.0 µM,48%
same,growth inhibition,[12]; at 1.2 µM,-36%
same,growth inhibition,[12]; at 3.7 µM,-16%
same,growth inhibition,[12]; at 11.0 µM,-27%
same,growth inhibition,[12]; at 33.0 µM,-21%
same,growth inhibition,[12]; at 100.0 µM,44%
same,growth inhibition,[13]; at 1.2 µM,-9%
same,growth inhibition,[13]; at 3.7 µM,-9%
same,growth inhibition,[13]; at 11.0 µM,-19%
same,growth inhibition,[13]; at 33.0 µM,26%
same,growth inhibition,[13]; at 100.0 µM,57%
same,growth inhibition,[14]; at 1.2 µM,0%
same,growth inhibition,[14]; at 3.7 µM,4%
same,growth inhibition,[14]; at 11.0 µM,11%
same,growth inhibition,[14]; at 33.0 µM,40%
same,growth inhibition,[14]; at 100.0 µM,62%
same,growth inhibition,[15]; [17],22%
same,growth inhibition,[15]; [18],62%
same,growth inhibition,[15]; at 50.0 µM,56.4%
same,growth inhibition,[16]; at 1.2 µM,-35%
same,growth inhibition,[16]; at 3.7 µM,-29%
same,growth inhibition,[16]; at 11.0 µM,2%
same,growth inhibition,[16]; at 33.0 µM,62%
same,growth inhibition,[16]; at 100.0 µM,78% (active)
